Screening results (PubChem BioAssay)
S1P4 ag = human S1P4 receptor agonism | activation, % at 4.98 µM | 220,000 tested, 0.35% active | O95977 | S1P4-expressing cell line, agonist reporter assay | AID 1509; in the data active = activation above about 11%;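 note: 0% = DMSO vehicle and 100% = reference agonist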
Target sequence (O95977 whole entry, looked up): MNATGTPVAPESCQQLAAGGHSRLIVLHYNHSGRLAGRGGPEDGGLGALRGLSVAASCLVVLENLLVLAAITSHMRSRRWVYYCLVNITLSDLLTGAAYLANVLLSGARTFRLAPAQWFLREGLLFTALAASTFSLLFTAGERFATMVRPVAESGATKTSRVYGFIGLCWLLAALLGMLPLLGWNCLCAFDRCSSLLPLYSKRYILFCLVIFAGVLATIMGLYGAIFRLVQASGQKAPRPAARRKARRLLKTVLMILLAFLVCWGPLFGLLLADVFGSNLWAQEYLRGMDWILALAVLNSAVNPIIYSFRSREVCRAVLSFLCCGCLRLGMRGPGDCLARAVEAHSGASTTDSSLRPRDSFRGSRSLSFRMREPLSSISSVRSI
S1P4 antagonist = antagonists of human S1P4 receptor. inhibition, % at 4.98 µM. AID 1510. S1P4-expressing cells, antagonist mode, reporter read-out. O95977. 220,000 tested, 0.26% active; in the data active = inhibition above about 29%;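 note: 0% = wells stimulated with agonist and 100% = vehicle wells without agonist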
S1P3 antagonist = blocks the human S1P3 receptor | inhibition, % at 4.98 µM | CHO S1P3 NFAT-BLA reporter, FRET fluorescence, antagonist mode | 170,000 tested, 0.27% active | Q99500;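 active = inhibition above the plate cutoff, the mean inhibition of test wells on that plate plus 3 SD, cut at about 28% in these data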;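 note: cells challenged with S1P at its EC80 of 0.8 µM; blue over green emission ratio from cleaved BLA substrate after 4 h stimulation; 0% = S1P-stimulated wells and 100% = unstimulated DMSO-only wells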
EP2 mod = modulators of human EP2 prostaglandin E2 receptor; P43116; EP2-expressing cells, cAMP HTRF FRET, PGE2 co-stimulation; induction, % at 25 µM; 260,000 tested, 0.83% active; AID 940;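 active = compounds whose cAMP rise, as percent of the full-agonist control response, exceeds 60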;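 note: rat C6 glioma line stably carrying human EP2 under a CMV promoter; the protocol text gives 20 µM as final concentration; 100% = response of wells given 1 µM PGE2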
EP2 antag = EP2 receptor (human) inhibition. 260,000 tested, 0.52% active. inhibition, % at 25 µM. AID 1422. C6 glioma cells expressing human EP2, cAMP TR-FRET; cells stimulated with saturating PGE2;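 active = percent inhibition above 40 after rounding to a whole number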;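 note: rat C6 glioma host cells with rolipram phosphodiesterase inhibitor present; the protocol text gives 20 µM as final concentration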
Active calls of the source: *; / = no result shown; ! = repeats disagree. Only some compounds are listed: those with a hit (about 1.9% of all), similar ones and a draw of the others.

SMILES | S1P4 ag | S1P4 antagonist | S1P3 antagonist | EP2 mod | EP2 antag
Nc1nnc(N2CCCCC2)s1 | -2 | 1 | -18 | 6 | 5
Cc1ccc(S(=O)(=O)OC2CCN(C)CC2)cc1 | / | / | / | -1 | 56*
Cc1c2cc[n+](CCN3CCCCC3)cc2c(C)c2c1[nH]c1ccc(O)cc12 | / | / | / | 14 | 51*
COC(=O)[C@H](Cc1ccccc1)NC(=O)O[C@H]1C(=O)c2ccc(OC)cc2O[C@@H]1c1ccc2c(c1)OCO2 | 1 | -1 | -11 | 0 | 51*
COc1ccc(-c2cc3nccc(C4CCCNC4)n3n2)cc1 (centres undefined) | / | / | / | -29 | /
CC(C)S(=O)(=O)c1csc(NC(=O)Nc2cccc([N+](=O)[O-])c2)c1Cl | 1 | 12 | -10 | -36 | 54*
COc1ccc(C2(C(=O)NC(C)c3nc(-c4ccncc4)n[nH]3)CCCC2)cc1 (centres undefined) | / | / | / | -25 | 6
CN(C)S(=O)(=O)Oc1cccc(C(=O)Nc2ccc(Cl)c(Cl)c2)c1 | -2 | 5 | / | -63 | 40*
CCCc1cc(Nc2ccc(C(C)=O)cc2)n2ncnc2n1 | / | / | / | 16 | 10
CN(Cc1ccccc1)c1nc(-c2ccc([N+](=O)[O-])cc2)nc2ccccc12 | 3 | -10 | / | 64* | 4
COc1cc2c(cc1OC)-c1cc(NC3CCCC3)nc(=O)n1CC2 | 1 | -15 | 5 | -18 | 8
CCc1cc2cc3c(cc2nc1SCC(=O)Nc1cc(C)on1)OCO3 | -2 | -14 | 31 | 73*! | 17
CCN1/C(=C/c2ccc3ccccc3[n+]2C)Sc2cc(C)ccc21 | / | / | / | -56 | 52*
O=C(Cc1c(F)cccc1Cl)NC1(c2ccc3c(c2)OCO3)CCCC1 | / | / | / | 4 | 7
Cn1c(N)nc2c(nc(OCc3ccccc3)n2[C@H]2O[C@H](CO)[C@@H](O)[C@@H]2O)c1=O | / | / | / | 25 | 57*
COc1cccc2c1OC1(CCN(C(C)C)CC1)N1N=C(c3cccnc3)CC21 (centres undefined) | -1 | -5 | 3 | -3 | 8
CCC(NC(=O)c1cccc(Cn2cc([N+](=O)[O-])cn2)c1)c1ccc(C(C)C)cc1 (centres undefined) | -1 | -9 | / | -22 | 4
Cc1ccc(NC(=O)c2cc(N3C(=O)C=CC3=O)ccc2N2CCOCC2)cc1 | 3 | -15 | -30 | -72 | 118*
O=C1C2[C@@H](c3ccccc3)N[C@@H](c3ccccc3)C1[C@@H](c1ccccc1)N[C@H]2c1ccccc1 | / | / | / | -9 | 47*
COc1cccc(CN2CCC(O)(c3ccccc3)C2)c1OC1CCCC1 (centres undefined) | / | / | / | -70 | 6
COc1cccc(CN2CCN(C(=O)c3ccccc3F)CC2)c1OC | / | / | / | -30 | 4
CC1(C)N([O-])c2cc([N+](=O)[O-])ccc2[N+]1=O | 1 | -3 | -10 | -45 | 87*
COC(=O)c1ccccc1NC(=O)CSc1nc(-c2ccco2)cc(C(F)(F)F)n1 | -1 | 4 | 12 | 65*! | 6
CCOc1ccc(S(=O)(=O)NCCC(=O)OCN2C(=O)c3ccccc3C2=O)cc1 | -5 | -8 | -7 | 20 | 6
CC1(C)O[C@@H]2CC3C4C[C@H](F)C5=CC(=O)C=C[C@]5(C)[C@@]4(F)[C@@H](O)C[C@]3(C)[C@]2(C(=O)CO)O1 (some centres undefined) | / | / | / | 11 | 6
SMILES | S1P4 ag | S1P4 antagonist | S1P3 antagonist | EP2 mod | EP2 antag
CC(=O)c1csc(NC(=O)c2cc(=O)c3cc(C)c(C)cc3o2)n1 | / | / | / | 1 | 0
O=S(=O)(c1ccc(-n2cnnn2)cc1)N(C1CCCCC1)C1CCCCC1 | 0 | -16 | 26 | 64* | 5
CCNC(=O)c1cc2c(=O)n3ccccc3nc2n(CCCOC)c1=N | / | / | / | 5 | 9
COC(=O)CNC(c1ccccc1)c1cc(Cl)ccc1NC(=O)c1cccc(Cl)c1 (centres undefined) | 1 | -13 | 19 | 63* | -2
Cc1nc(-c2ccccn2)sc1C(=O)Nc1ccc(Cl)c(Cl)c1 | 0 | -9 | / | -31 | 52*
Cc1ccc(CN(CCCn2ccnc2)Cc2cccn2-c2cccc(F)c2)o1 | / | / | / | 62* | 4
O=C(Nc1ccccc1N1CCOCC1)c1cccnc1Cl | -2 | -18 | -16 | -5 | 7
CC(C)(C)c1ccc(O)c(CN(Cc2cc(C(C)(C)C)ccc2O)C2CCCCC2)c1 | / | / | / | -16 | 64*
Cc1cc(C)n2ncc(C(=O)Nc3ccc(F)cc3F)c2n1 | / | / | / | -32 | 9
CCn1c(CNc2ccccc2Cl)nnc1SCC(=O)NCc1ccccc1 | 1 | 4 | 70* | 15 | 9
c1ccc(-c2cn3nc(-c4ccccc4)c(-c4ccccc4)nc3n2)cc1 | 2 | -10 | / | 45 | 14
COc1ccc(NC(=O)N(Cc2ccc(F)cc2)Cc2cc3c(C)cc(C)cc3[nH]c2=O)cc1 | / | / | / | -26 | 6
C=CCn1cc(CN2CCc3c(nc(N4CCC(C)CC4)[nH]c3=O)C2)c2ccccc21 | / | / | / | -22 | /
CCCN1C(=O)S/C(=C\c2ccc(N3CCOCC3)o2)C1=O | -2 | 10 | -8 | -7 | 10
CCOC(=O)c1c(-c2ccc(CC)cc2)csc1N | / | / | / | 94* | 9
CCOC(=O)c1c(NC(=O)CSc2nc3ccccc3o2)sc(C)c1C | 0 | -6 | / | 38 | 5
Cc1nc2sc3c(c2c2nnc(SCC(=O)NCc4ccc5c(c4)OCO5)n12)CCC(C)C3 (centres undefined) | / | / | / | 32 | 10
CCOC(=O)c1cc(C)sc1NC(=S)Nc1ccccc1 | -1 | -3 | / | 65* | 9
COc1cc(/C=N/NC(=O)CSc2cc(C)c(Br)cc2C)ccc1O | 0 | -5 | / | -33 | 41*
CCc1cc2cccc(C)c2nc1SCC(=O)N1CCCC1 | / | / | / | 65* | 8
Cc1cc(N2C(=O)C(O)=C(C(=O)c3ccc(C)o3)C2c2cccs2)no1 (centres undefined) | 0 | -8 | 1 | 52 | 56*
COc1ccc(OC)c(S(=O)(=O)N2CCC(C(=O)N3CCC(C)CC3)CC2)c1 | / | / | / | 2 | 6
CNC(=S)N(Cc1cc2cc(C)c(C)cc2[nH]c1=O)C1CCCCC1 | / | / | / | -72 | 11
COc1cc(CN2CCC(C(=O)NCC3CCCO3)CC2)ccc1OCc1ccccc1 (centres undefined) | / | / | / | -52 | 19
COc1cc(/C=C2\C(=O)NC(=S)N(c3ccc(Br)cc3C)C2=O)ccc1O | / | / | / | -95 | 74*
SMILES | S1P4 ag | S1P4 antagonist | S1P3 antagonist | EP2 mod | EP2 antag
O=C(O)CSc1cc(C(=O)c2ccccc2O)cn2c(=O)c3c(-c4ccccc4)csc3nc12 | 1 | 1 | -13 | 61* | 8
CCOC(=O)c1c(C)nc2c(c1-c1ccccc1)C(=O)c1ccccc1-2 | 1 | -3 | / | 61* | 6
CC1CCCN(c2nc3c(c(=O)[nH]2)CN(Cc2c(F)cccc2F)CC3)C1 (centres undefined) | / | / | / | -46 | 0
Cc1ccc(/C=C/C(=O)c2ccc(Br)cc2)o1 | / | / | / | -107 | 95*
CCOC(=O)c1sc(NC(C)=O)nc1C | -3 | 3 | / | -2 | 26
O=C(NCC1CCCO1)C(=O)c1c[nH]c2ccccc12 (centres undefined) | -1 | 2 | -4 | -40 | 5
COC(=O)c1sc(NC(=O)c2cccc(Cl)c2Cl)c(C#N)c1C | / | / | / | -93 | 13
O=S(=O)(Nc1nc2ccccc2nc1N1CCc2ccccc2C1)c1ccc(Br)cc1 | 0 | 7 | -10 | 5 | 7
CCOC(=O)CC(=O)CSc1nc2c(C)ccc(C)c2cc1CC | / | / | / | 95* | 14
CCCC(=O)Nc1nnc(Cc2c[nH]c3ccccc23)s1 | / | / | / | -56 | 7
Cc1ccc2nc(-c3ccc(NC(=O)c4ccc(N)cc4)c(S(=O)(=O)O)c3)sc2c1 | / | / | / | -12 | 46*
